The source made the active and inactive calls. Unless noted, the call rests on the fitted dose curve; in most records, active means well fitted curve in the direction sought with a large enough effect in the repeat runs; inconclusive means weak or mixed curves; inactive means flat fitted curve, though single readings scatter.
What was measured:
[1] = qHTS assay to test for compound auto fluorescence at 535 nm (green) in HEK293 cells (AID 720680)
[2] = qHTS assay to test for compound auto fluorescence at 460 nm (blue) in HEK293 cell free culture (AID 720681)
In short: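 Blue fluorescence (Ex 405/Em 460 nm, triamterene-equivalent) was read immediately after pin transfer of compound or DMSO into medium (DMEM, 10% FBS) without cells.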

[3] = qHTS assay to test for compound auto fluorescence at 535 nm (green) in HEK293 cell free culture (AID 720682)
In short: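 No cells present: wells hold DMEM supplemented with 10% FBS, into which compound or vehicle is pinned. Green emission is then recorded (485 nm excitation, 535 nm emission) and scaled to fluorescein.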

[4] = qHTS assay to test for compound auto fluorescence at 590 nm (red) in HEK293 cell free culture (AID 720683)
In short: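 Red-channel autofluorescence of compounds in culture medium (DMEM, 10% FBS), no cells, measured at 540/590 nm. Rose Bengal sodium is the reference fluorophore for equivalence.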

[5] = qHTS assay to test for compound auto fluorescence at 590 nm (red) in HepG2 cell free culture (AID 720684)
In short: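 Steps: dispense MEM/10% FBS medium, no cells; pin compound or DMSO vehicle; read red channel, Ex/Em 540/590 nm. Output given as Rose Bengal sodium equivalents.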

[6] = qHTS assay to test for compound auto fluorescence at 460 nm (blue) in HepG2 cell free culture (AID 720685)
In short: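 Compound (23 nL) or DMSO pinned into cell-free MEM with 10% FBS; blue fluorescence read at 405/460 nm excitation/emission, expressed as auto-fluorescence equivalency to triamterene.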

[7] = qHTS assay to test for compound auto fluorescence at 535 nm (green) in HepG2 cell free culture (AID 720686)
[8] = qHTS assay to test for compound auto fluorescence at 460 nm (blue) in HepG2 cells (AID 720687)
In short: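 Blue-channel autofluorescence (Ex/Em 405/460 nm, triamterene-equivalent) was measured after 1 hr compound exposure at 37 C, 5% CO2. Cells were HepG2, plated overnight at 37 C in MEM plus 10% FBS.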

[9] = target: Glucocorticoid receptor (Homo sapiens) (UniProt P04150); assay: qHTS assay to identify small molecule agonists of the glucocorticoid receptor (GR) signaling pathway (AID 720691; active means well fitted activation curve with a large enough effect in the signal ratio in the repeat runs, not every such curve was filed as active; inconclusive means weak or mixed curves, or effect the other way; inactive means no such curve, though single readings can be large or run the other way; the % refers to the signal ratio; further: potency means the concentration at half of the fitted maximal effect)
Glucocorticoid receptor (Homo sapiens), sequence (P04150 whole entry, looked up): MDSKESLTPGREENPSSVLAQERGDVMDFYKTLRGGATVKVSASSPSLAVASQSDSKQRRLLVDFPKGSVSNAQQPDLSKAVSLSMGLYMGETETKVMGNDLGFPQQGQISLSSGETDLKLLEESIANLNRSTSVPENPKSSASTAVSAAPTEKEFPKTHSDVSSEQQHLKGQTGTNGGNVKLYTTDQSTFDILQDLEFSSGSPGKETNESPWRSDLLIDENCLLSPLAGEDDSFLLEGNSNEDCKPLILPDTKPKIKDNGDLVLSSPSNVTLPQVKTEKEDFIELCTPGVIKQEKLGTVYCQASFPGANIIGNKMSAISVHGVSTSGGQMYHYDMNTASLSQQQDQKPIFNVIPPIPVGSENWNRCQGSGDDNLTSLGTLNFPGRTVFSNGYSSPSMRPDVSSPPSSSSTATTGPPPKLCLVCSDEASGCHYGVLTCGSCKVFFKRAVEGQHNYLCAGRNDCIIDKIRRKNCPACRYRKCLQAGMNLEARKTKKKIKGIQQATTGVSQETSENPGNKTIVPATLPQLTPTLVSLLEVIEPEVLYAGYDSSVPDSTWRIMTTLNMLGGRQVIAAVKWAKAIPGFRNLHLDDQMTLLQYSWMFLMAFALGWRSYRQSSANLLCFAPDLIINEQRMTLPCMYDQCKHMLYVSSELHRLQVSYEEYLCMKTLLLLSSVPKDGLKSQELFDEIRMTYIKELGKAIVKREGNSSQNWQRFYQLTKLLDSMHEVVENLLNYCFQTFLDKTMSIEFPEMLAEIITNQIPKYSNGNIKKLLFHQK
In short: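 qHTS in GR-bla HeLa cells: 4 h settling at 37 C/5% CO2, 18 h compound incubation at 37 C, 2 h LiveBLAzer B/G FRET substrate at room temperature, fluorescence intensity measured.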

[10] = target: Glucocorticoid receptor (Homo sapiens) (UniProt P04150); assay: qHTS assay to identify small molecule antagonists of the glucocorticoid receptor (GR) signaling pathway (AID 720692; active means well fitted inhibition curve with a large enough effect in the signal ratio in the repeat runs, not every such curve was filed as active; inconclusive means weak or mixed curves, or effect the other way; inactive means no such curve, though single readings can be large or run the other way; the % refers to the signal ratio)
In short: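 Inhibition of glucocorticoid signalling is measured in HeLa cells with a GRE-controlled beta-lactamase reporter; cells are co-treated with compound and 5 nM dexamethasone (final) for 18 h before FRET substrate readout.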
On the % scale 0 is the no-effect control and ±100 the full control effect.

OC[C@H]1O[C@@H]2O[C@H]3[C@H](O)[C@@H](O)[C@@H](O[C@H]4[C@H](O)[C@@H](O)[C@@H](O[C@H]5[C@H](O)[C@@H](O)[C@@H](O[C@H]6[C@H](O)[C@@H](O)[C@@H](O[C@H]7[C@H](O)[C@@H](O)[C@@H](O[C@H]8[C@H](O)[C@@H](O)[C@@H](O[C@H]9[C@H](O)[C@@H](O)[C@@H](O[C@H]1[C@H](O)[C@H]2O)O[C@@H]9CO)O[C@@H]8CO)O[C@@H]7CO)O[C@@H]6CO)O[C@@H]5CO)O[C@@H]4CO)O[C@@H]3CO
inactive: outcome [1] | Potency [2] | outcome [3] | outcome [4] | outcome [5] | Potency [6] | outcome [7] | Potency [8] | Potency [9] | Potency [10]

CC(=O)O[C@H](CC(=O)[O-])C[N+](C)(C)C
inactive: outcome [1] | Potency [2] | outcome [3] | outcome [4] | outcome [5] | Potency [6] | outcome [7] | Potency [8] | Potency [9] | Potency [10]

COc1ccc(COC=O)cc1
inactive: outcome [1] | Potency [2] | outcome [3] | outcome [4] | outcome [5] | Potency [6] | outcome [7] | Potency [8] | Potency [10]

c1ccc2cnncc2c1
inactive: outcome [1] | Potency [2] | outcome [3] | outcome [4] | outcome [5] | Potency [6] | outcome [7] | Potency [8] | Potency [9] | Potency [10]

NCC[C@H](O)C(=O)N[C@@H]1C[C@H](N)[C@@H](O[C@H]2O[C@H](CN)[C@@H](O)[C@H](O)[C@H]2O)[C@H](O)[C@H]1O[C@H]1O[C@H](CO)[C@@H](O)[C@H](N)[C@H]1O
inactive: outcome [1] | Potency [2] | outcome [3] | outcome [4] | outcome [5] | Potency [6] | outcome [7] | Potency [8] | Potency [9] | Potency [10]

CC(C)CCCC(C)CCCC(C)CCCCC(C)CCCC(C)CCCC(C)C (stereo not drawn)
inactive: outcome [1] | Potency [2] | outcome [3] | outcome [4] | outcome [5] | Potency [6] | Potency [8] | Potency [9]

Oc1ccc2c(c1)OC[C@@H](N1CCC(O)(c3ccc(F)cc3)CC1)[C@H]2O
inactive: outcome [1] | Potency [2] | outcome [3] | outcome [4] | outcome [5] | Potency [6] | Potency [8] | Potency [9] | Potency [10]

CCCCCCCCCCCCCCCCCCOCC(O)CO (stereo not drawn)
inactive: outcome [1] | Potency [2] | outcome [3] | outcome [4] | outcome [5] | Potency [6] | Potency [8]
active: Potency [9] 952 nM [inconclusive]

CC(C)c1ccc2oc3nc(N)c(C(=O)O)cc3c(=O)c2c1
inactive: outcome [1] | Potency [2] | outcome [3] | outcome [4] | outcome [5] | Potency [6] | Potency [9] | Potency [10]

NC(=O)c1ncn([C@@H]2O[C@H](CO)[C@@H](O)[C@H]2O)c1O
inactive: outcome [1] | Potency [2] | outcome [3] | outcome [4] | outcome [5] | Potency [6] | Potency [8] | Potency [9] | Potency [10]

CC(C)CCCCCCN
inactive: outcome [1] | Potency [2] | outcome [3] | outcome [4] | outcome [5] | Potency [6] | outcome [7] | Potency [9] | Potency [10]

CC(=O)N[C@@H](CCC(N)=O)C(=O)O
inactive: outcome [1] | Potency [2] | outcome [3] | outcome [4] | outcome [5] | Potency [6] | Potency [8] | Potency [10]

O=[N+]([O-])c1ccc(CCO)cc1
inactive: outcome [1] | Potency [2] | outcome [3] | outcome [4] | outcome [5] | Potency [6] | outcome [7] | Potency [9] | Potency [10]

CC(C)COC(=O)C(C)C
inactive: outcome [1] | Potency [2] | outcome [3] | outcome [4] | outcome [5] | Potency [6] | Potency [9] | Potency [10]

O=C(O)C(O)[C@H](O)[C@@H](O)[C@H](O)[C@H](O)CO (stereo partly drawn)
inactive: outcome [1] | Potency [2] | outcome [3] | outcome [4] | outcome [5] | Potency [6] | Potency [8]

CCCCCCCCCCCl
inactive: outcome [1] | Potency [2] | outcome [3] | outcome [4] | outcome [5] | Potency [6] | Potency [8] | Potency [9]

FC(F)(F)C(F)(F)C(F)(F)C(F)(F)C(F)(F)C(F)(F)C(F)(F)C(F)(F)C(F)(F)C(F)(F)F
inactive: fluorescence, % of fluorescein [1] 0.0789% [at 9.17 µM] | fluorescence, % of fluorescent control [2] -0.0458% [at 9.17 µM] | activity change [3] 0.0023% [at 9.17 µM] | fluorescence, % of fluorescent control [4] -0.0476% [at 9.17 µM] | fluorescence, % of Rose Bengal [5] -0.199% [at 9.17 µM] | fluorescence, % of fluorescent control [6] -0.151% [at 9.17 µM] | fluorescence, % of fluorescein control [7] 0.0369% [at 9.17 µM] | activation [9] -0.303% [at 6.9 µM] | activity change, negative = inhibition [10] -11.7% [at 7.04 µM]

C=CCOc1nc(OCC=C)nc(OCC=C)n1
inactive: outcome [1] | Potency [2] | outcome [3] | outcome [4] | outcome [5] | Potency [6] | Potency [8] | Potency [9] | Potency [10]
